Measurements reported in the supplement of paper PMC6555819.

Test system: PPARg:RXRa 90nM:30nM, anti-RXR (NR concentration 90 nM, RXRa partner concentration 30 nM)
Experiment: PBM binding z-score (relative to random genomic background probes); higher = stronger binding; sequences stand for … in GC…GCGATTGACAGCGTAGAATGAAGG
How it was run: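 Antibodies against each partner of ligand-free nuclear receptor dimers (one per run) detected binding on custom Agilent 4×180K protein-binding microarrays after 1 h incubation. The double-stranded probes had 34-nt variable regions carrying direct-repeat seeds, single-nucleotide variants, half-site ablations and random human genomic background sequences. Binding z-scores, from regression-normalized fluorescence, use the random background probes as reference.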

Sequence | PBM binding z-score
CCATGTAGGTTAAGGGGGTCATTCAGTTTGAAAG | 6.52
TCGATTAGGTTACGGGGGCATTCAGGGATGAAGA | 5.46
CCGAGTAGGTTACGAGGGGGCATTCTGTGCGAAT | 2.35
TCGACTAGGTTACGGGGGCATTCAGGGATGAAGA | 5.76
TCGAGTACGTTACGGGGGCATTCAGGGATGAAGA | 1.85
TTGAGTAGGTTACGGGGGCATTCAGGGATGAAGA | 5.83
TCGAGTAGGTTCCGGGGGCATTCAGGGATGAAGA | 2.24
CCGGGTAGGTTACGAGGGGGCATTCAGTGCGAAT | 2.49
CTATGTAGGTTAAGGGGGTCACTCAGTTTGAAAG | 8.19
CTATGTAGGTTAAGGGGGTCATTCTGTTTGAAAG | 7.63
CTATGTAAGTTAAGGGGGTCATTCAGTTTGAAAG | 4.55
CTATGCAGGTTAAGGGGGTCATTCAGTTTGAAAG | 5.29
CCGAGTAGGTTACGAGGGGGTATTCAGTGCGAAT | 1.9
TCGAGGAGGTTACGGGGGCATTCAGGGATGAAGA | 5.24
CTATGTAGGTTGAGGGGGTCATTCAGTTTGAAAG | 5.21
CCGAGTAGGTTACAAGGGGGCATTCAGTGCGAAT | 2.98
CTACGTAGGTTAAGGGGGTCATTCAGTTTGAAAG | 4.84
CCGAGTAGGTTACGAGGCGGCATTCAGTGCGAAT | 0.408
CCGAGTAGGTTATGAGGGGGCATTCAGTGCGAAT | 2.77
TCGAGTCGGTTACGGGGGCATTCAGGGATGAAGA | 2.15

Sequence | PBM binding z-score
TCGAGTAGGTTACGGGGGGATTCAGGGATGAAGA | 4.14
CCGAGTAGGTTACGATGGGGCATTCAGTGCGAAT | 0.557
TCGAGTAGGTTACCGGGGCATTCAGGGATGAAGA | 2
TCGAGTAGGTTACGGGGGCAGTCAGGGATGAAGA | 4.41
TCGAGTAGGTTGCGGGGGCATTCAGGGATGAAGA | 2.95
CTATGTAGGTTAAGGGGGTCGTTCAGTTTGAAAG | 6.85
CCGAGTGGGTTACGAGGGGGCATTCAGTGCGAAT | 1.74
CTATTTAGGTTAAGGGGGTCATTCAGTTTGAAAG | 6.89
CCGAGTAGGTTACGAAGGGGCATTCAGTGCGAAT | 0.939
TCGAGTAGGTTACGGGGGCATTCCGGGATGAAGA | 4.91
TCGAGTAGGTTAAGGGGGCATTCAGGGATGAAGA | 5.72
CTATATAGGTTAAGGGGGTCATTCAGTTTGAAAG | 8.09
CTATGTAGGTTAAGGGGGGCATTCAGTTTGAAAG | 7.7
CCGAGTAGGTTAGGAGGGGGCATTCAGTGCGAAT | 2.24
TCGAGTAGGCTACGGGGGCATTCAGGGATGAAGA | 1.8
CTATGTAGGGTAAGGGGGTCATTCAGTTTGAAAG | 7.42
CTATGTAGGTTATGGGGGTCATTCAGTTTGAAAG | 7.06
CTGTGTAGGTTAAGGGGGTCATTCAGTTTGAAAG | 5.78
CCGAGTTGGTTACGAGGGGGCATTCAGTGCGAAT | 0.481
